Bioassay records: PubChem, National Center for Advancing Translational Sciences (NCATS)
An excerpt weighted towards active compounds, which were near 8.7% of everything screened.
VACV Venus inh: qHTS for Stage-Specific Inhibitors of Vaccinia Orthopoxvirus: Venus Reporter Primary qHTS. hit rate 0.46% among 330,000. Vaccinia virus Venus reporter expression, fluorescence. AID 720580, 2013. Potency, µM (doses to about 36.5 µM), for the others: top-dose activity change, negative = inhibition, actives largely listed as inhibitors; calls by dose curve; tested in A549 cells; also: nearly all actives have a fitted effect of over 30% in size
Pf growth 48h: Primary qHTS for delayed death inhibitors of the malarial parasite plastid, 48 hour incubation; P. falciparum luciferase growth in erythrocytes, 48 h; Potency, µM (titrated, usually from 28.7 µM), inactives show at the top dose activity change, negative = inhibition, most hits filed as inhibitors; hit rate 5.9% among 310,000
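Read-out is firefly luciferase luminescence from an integrated reporter in P. falciparum, so falling signal marks reduced parasite growth. Infected erythrocytes were at 2% hematocrit and 0.1% parasitemia (final) in Albumax-supplemented RPMI 1640.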
Pf growth 96h: Primary qHTS for delayed death inhibitors of the malarial parasite plastid, 96 hour incubation; P. falciparum luciferase reporter growth, 96 h; Potency, µM (highest dose often 28.7 µM), for the others: at the top dose activity change, negative = inhibition, usual class: inhibitors; hit rate 6.9% among 320,000; AID 504834, 2011
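96 h incubation, 37 C, 5% CO2, of luciferase-reporter P. falciparum-infected RBCs (2% hematocrit, 0.05% parasitemia final) with test compounds; endpoint luminescence.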
AMA1 RON2 block: qHTS for Inhibitors of AMA1-RON; Towards Development of Antimalarial Drug Lead: Primary Screen; Plasmodium falciparum AMA1 (3D7) - RON2 peptide interaction; AlphaScreen AMA1-biotinylated RON2 peptide binding; Potency, µM (series often up to 58.2 µM), without a hit: at the highest dose activity change, negative = inhibition, most hits filed as inhibitors; hit rate 0.2% among 360,000; AID 720542, 2013;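 also: 0% = vehicle wells and -100% = peptide control; nearly all actives have a fitted effect of over 45% in size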
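AMA1 (3D7) with his tag at 25 nM final met compounds first, then biotinylated RON2 peptide at 25 nM; detection used donor plus acceptor beads, 10 µg/mL apiece, read by AlphaScreen after 30 min at room temperature.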
VACV mCherry inh: qHTS for Stage-Specific Inhibitors of Vaccinia Orthopoxvirus: mCherry Reporter Primary qHTS | Vaccinia virus mCherry reporter infection, fluorescence | Potency, µM (series often up to 36.5 µM), without a hit: top-dose activity change, negative = inhibition, actives largely listed as inhibitors | hit rate 0.63% among 310,000; calls by dose curve; tested in A549 cells; also: nearly all actives have a fitted effect of over 35% in size
An asterisk follows results filed as active; i = inactive; ? = inconclusive; / = no result shown; [ ] = dose if it differs, or a comment. Unless noted, calls follow the shape of the dose curve; as a rule, active = well fitted curve in the direction sought with a large enough effect; inconclusive = small, poorly fitted or top-dose-only effect, or another doubt; inactive = no such curve, though single readings can be large; an effect the other way counts as inactive or inconclusive. Unless noted, % is scaled to controls: 0 for no effect and ±100 for the full control effect; potency is read from the fitted curve at half-maximal effect.

SMILES	VACV Venus inh	Pf growth 48h	Pf growth 96h	AMA1 RON2 block	VACV mCherry inh
COc1ccc(C2c3ccc4ccccc4c3Oc3ncn4nc(Cc5ccccc5)nc4c32)cc1OC (stereo not drawn)	-9.4%	?	11.7%	-19.3%	-4.9%
CCc1ccc(S(=O)(=O)Nc2c(C)nc3nc[nH]n3c2=O)cc1	-11.3%	6.0%	9.8%	1.1%	-6.6%
COCCNC(=O)C(NC(=O)C1CCCCC1)C12CC3CC(CC(C3)C1)C2 (stereo not drawn)	-12.6%	?	1.47µM*	2.4%	-11.2%
Cc1ccc(-c2nc3sc4c(c3c(=O)n2N)CCCC4)cc1	/	/	7.38µM*	2.6%	/
COc1cccc(C(c2c(NC(=O)c3ccccc3)sc(C)c2C)N2CCN(C)CC2)c1 (stereo not drawn)	-19.5%	11.7µM*	?	9.9%[2.32 µM]	i
NC1(C(=O)O)CCc2cc(P(=O)(O)O)ccc21 (stereo not drawn)	-8.7%	/	/	/	-18.1%
O=C(CN1CCN(S(=O)(=O)c2cc(Cl)ccc2Cl)CC1)Nc1cccc(F)c1	-7.5%	/	/	/	-11.8%
COc1ccc(OC)c(CN2CCN(Cc3cc(=O)oc4cc(O)ccc34)CC2)c1	4.5%	3.7µM*	2.62µM*	-13.9%	-12.2%
CC1(C)CC(NC(=S)NC2CC2)CC(C)(C)N1	-8.6%	0.6%	?	-1.2%	i
COc1ccccc1/C=N/NC(=O)C1=NNC(c2ccccc2)(c2ccccc2)C1	/	7.38µM*	?	/	/
Cc1ccc(OC(C)C(=O)Nc2ccc3c(c2)n(C)c(=O)n3C)cc1C (stereo not drawn)	-17.2%	?	?	-9.0%	-22.3%
O=c1oc(/C=C/c2ccc([N+](=O)[O-])s2)nc2ccccc12	/	?	0.0828µM*	-0.8%	/
C=CC[C@@H](CC(=O)N[C@@H](CO)Cc1ccccc1)C(=O)N[C@H](COC(=O)[C@@H](CC=C)CC(=O)OC(C)(C)C)Cc1c[nH]c2ccccc12	11.2µM*	/	/	-12.6%	?
COC(=O)c1cc(C(=O)c2cc(F)ccc2O)cn2c(=O)c3c(C)c(C)sc3nc12	/	2.08µM*	2.62µM*	-10.3%	/
OC(c1ccccc1)C1CN(Cc2ccccc2)CCC1(O)c1ccccc1 (stereo not drawn)	-20.0%	0.738µM*	-1.5%	-9.0%	-5.6%
O=C(Nc1ccncc1)c1cc(-c2ccccn2)nc2ccccc12	-10.0%	-12.1%	?	-5.5%	-12.7%
C[C@@]12C(=O)OC(=O)[C@]1(C)[C@H]1CC[C@@H]2O1	/	2.03µM*	1.02µM*	/	/
COc1cccc(CNc2ncnc3cc(Cl)ccc23)c1	/	?	-2.5%	12.1%	/
COc1ccccc1OCC(=O)N(Cc1nc(-c2ccc(Cl)cc2)no1)C(C)C	-25.9%	/	4.15µM*	-4.2%	i
O=[N+]([O-])c1cccc(S(=O)(=O)NCCc2cccs2)c1	-8.7%	17.4%	10.4µM*	6.6%	?
CCCCn1c2nc3ccccc3nc2c2c(=O)n(C(C)CC)cnc21 (stereo not drawn)	/	19.3%	9.2%	36.8%	/
COc1ccc(NC(=O)c2c(OC)cccc2OC)c(OC)c1	/	4.65µM*	?	-20.1%	/
CC(=O)Nc1cc(C(C)(C)C)c(O)c(C(C)(C)C)c1	/	/	-17.6%	-2.7%	/
CCC(=O)NC(c1cccs1)c1cc(Cl)c2cccnc2c1O (stereo not drawn)	?	-19.3%	11.7%	63.9%	?
COc1cccc2sc(N(CCCN(C)C)C(=O)c3ccc(S(=O)(=O)N4CCCc5ccccc54)cc3)nc12	/	10.4µM*	?	-11.8%	/
COc1ccc(NC(=O)Cc2ccc(Cl)cc2)cc1S(=O)(=O)N1CCCCC1	/	?	10.4µM*	-5.4%	/
O=C1C=C(c2cccc(Cl)c2)C[C@@H](c2ccc(Cl)cc2)C1	-19.5%	3.29µM*	2.08µM*	3.7%	?
CCCCNC(=O)Cn1c(=O)cc(C)c2c(C)nn(-c3ccc(CC)cc3)c21	-0.8%	/	/	/	i
